# Source: PubChem BioAssay AID430 (Sanford-Burnham Center for Chemical Genomics, 2006)
# In all, about 63,000 compounds went through this assay and about 1,100 (1.7%) were called active. The entries come from a sample that favours actives as a whole. Results with a measured potency or affinity are listed apart. Unmarked numbers belong to inactive results. Rule as the data show it: active = cytotoxicity above about 50%; inactive = the rest.
# Experiment: cytotoxicity in HPDE-C7 cells, cell-based, fluorescence, HTS (AID 430);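 also: cells exposed to compound for 48 hours before viability readout; 0% = vehicle and 100% = reference cytotoxic drug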
# Conditions: HPDE-C7 pancreatic duct cells viability, at 10 µM, hits give high values
row,Structure (SMILES),cytotoxicity
1,CCCN(CC1CC1)C(=O)Nc1ccccc1C,-9.7%
2,CCOC(=O)c1ccccc1NC(=O)Cn1c(-c2nonc2N)nc2ccccc21,67.8% (active)
3,CC(C)Oc1ccccc1C1CC(=O)Nc2cc3c(cc21)OCO3 (configuration not stated),39.1%
4,Cc1ccc2c(COn3nnc4ccc(S(=O)(=O)N(C)C)cc43)cc(=O)oc2c1C,-2.2%
5,CC(C)(C)NC(=O)CSc1nsc(SCC(=O)NC(C)(C)C)c1C#N,1.2%
6,COc1ccccc1-c1cc(C(=O)NCc2ccc(Cl)cc2)no1,-15.3%
7,O=C(CN(CCc1ccccc1)C(=O)CNS(=O)(=O)c1ccccc1)NCC1CCCO1 (configuration not stated),-10.5%
8,CCOC(=O)c1sc(NC(=O)CSc2ncn(-c3ccccc3)n2)nc1C,70.4% (active)
9,CCCN(CCC)c1nc2ccccc2nc1C(C#N)C(=O)OCCOC (configuration not stated),-8.9%
10,CCCCNc1nc2ccccc2n1CC(=O)N1CCc2ccccc2C1,-0.3%
11,Cc1cc(=O)n2[nH]c(C)c(-c3ccccc3)c2n1,-5%
12,CCN(CCO)C(=O)C12CCC(C)(C(=O)C1)C2(C)C (configuration not stated),5.2%
13,CCOC(=O)C1CCCN(C(=O)c2cn(CC)c3ccc(S(=O)(=O)N4CCCC4)cc3c2=O)C1 (configuration not stated),-6.2%
14,CCn1cc(C(=O)N2CCCC2)c(=O)c2cc(S(=O)(=O)N3CCOCC3)ccc21,-4.3%
15,N#Cc1nc(-c2ccc(OCc3ccccc3)cc2)oc1N1CCOCC1,14.5%
16,N#Cc1nc(Cc2ccccc2)oc1NCc1cccnc1,-12.4%
17,CSc1nnc2c(n1)OC(C1CC=C(C)CC1)Nc1ccccc1-2 (configuration not stated),2.9%
18,N#Cc1ccccc1Cn1c(=O)n(Cc2ccc(C(=O)NCc3ccco3)cc2)c(=O)c2ccccc21,7.9%
19,CCCCNC(=O)c1ccccc1C(=O)NCCCC,-5.7%
20,O=C(O)CCc1cc(I)c(Oc2ccc(O)c(I)c2)c(I)c1,92.3% (active)
21,CCCOc1ccc(S(=O)(=O)NCCN2CCOCC2)c2ccccc12,-13.1%
22,CCc1nnc(NC(=O)NCN2C(=O)C3C4C=CC(C4)C3C2=O)s1 (configuration not stated),3%
23,COc1cc2c(C#N)c(N3CCN(c4ccccc4OC)CC3)nc(N)c2c(N)n1,54.8% (active)

row,Structure (SMILES),cytotoxicity
1,Cc1nc(SCC(=O)CC(=O)OC(C)C)c(C#N)c(C)c1C,-1.2%
2,O=C(O)C1CC(=O)N(c2ccc(F)cc2)C1 (configuration not stated),-16.5%
3,CCOC(=O)N1CCN(S(=O)(=O)c2cc(Cl)c(OC)cc2Cl)CC1,-2.9%
4,Cc1ccc2c(c1)NCCO2,5.4%
5,COc1cc2[nH]c(=O)n(CCC(=O)N3CCN(c4cccc(C)c4C)CC3)c(=O)c2cc1OC,0.4%
6,Cc1cc(C(=O)Nc2c(F)cc(F)cc2Br)no1,0.9%
7,CCOC(=O)C1=C(C)NC(=O)NC1c1ccc(OC)c(Cl)c1 (configuration not stated),-1.8%
8,COc1cccc(CNC(=O)c2nnn(CC(=O)Nc3ccc(C)c(C)c3)c2N)c1,0.7%
9,CC(=O)Nc1cnc2ccccc2n1,-6.4%
10,Cc1cc(C(=O)CN2C(=O)c3ccccc3C2=O)c(C)n1C1CC1,6.6%
11,Cc1nc2c(C(=O)O)cnn2c(C)c1Cc1ccccc1F,-26.4%
12,COc1ccc(OC)c(-c2nc(C)sc2CC(=O)O)c1,-6.4%
13,N=c1c2c(n(Cc3ccc(Cl)cc3)c3c1CCC3)CCC2,34%
14,N#CC1=C(SCC(=O)NC2CC2)NC(=O)C(C#N)C12CCCCC2 (configuration not stated),-13.2%
15,CC(=O)Nc1cccc(NC(=O)CSc2ncc(-c3ccc(Cl)cc3)n2Cc2ccco2)c1,64% (active)
16,Cc1nc(Nc2ccc(F)cc2)[nH]c(=O)c1CCC(C)C,62.1% (active)
17,O=c1oc2ccc3ccccc3c2cc1-c1nnc(-c2ccccc2)o1,13.4%
18,O=c1nc(-c2ccccc2)cc(-c2ccccc2)[nH]1,-1.2%
19,CCCCN(C)S(=O)(=O)c1ccc(C(=O)Nc2nnc(CSC)o2)cc1,11.6%
20,Cc1ccc2c(c1)CC1(CN2C)C(=O)OC2(CCCCC2)OC1=O,-5.7%
21,CCOC(=O)c1[nH]c2c(c1C)C(=O)CC(c1ccc(F)cc1)C2 (configuration not stated),70.4% (active)
22,NC(=O)c1cc2ccc(O)cc2oc1=Nc1ccccc1,5.3%
23,COc1ccc(-c2ccc(SCC(=O)NCc3ccco3)nn2)cc1OC,7.2%

row,Structure (SMILES),cytotoxicity
1,COc1cc(OC)cc(C(=O)NC2CCN(Cc3nnnn3Cc3cccs3)CC2)c1,-7.1%
2,COC(=O)c1c(C)oc(C)c(C(=O)OC)c1=O,1.7%
3,CC(O)C(=O)NCCOCCOCCNC(=O)C(C)O (configuration not stated),-5.5%
4,CCOC(=O)N1CCC(N(C(=O)Nc2ccccc2)C(C)CC)CC1 (configuration not stated),-4.7%
5,COc1ccc(-n2c(Cc3cccn3C)nnc2SCC(=O)NC2CCCCC2)cc1,-11.2%
6,CC1CCN(C(=O)CSc2nnc(-c3cc4ccccc4cc3O)n2Cc2ccco2)CC1,22.2%
7,COCCN(CCOC)S(=O)(=O)c1ccc(C(=O)Nc2nnc(C)o2)cc1,-6.2%
8,COc1ccc(-c2cc(-c3ccccc3O)[nH]n2)cc1OC,51.6% (active)
9,Cc1ccc2nc(NCc3ccccc3)[nH]c2c1,70.4% (active)
10,COc1cccc(S(=O)(=O)Nc2cccnc2)c1,-10.8%
11,CCN(CC)S(=O)(=O)c1ccc2[nH]cc(C(=O)NCCN3CCCCC3C)c(=O)c2c1 (configuration not stated),0%
12,CCC(C)N(C(=O)Cn1nnc2ccccc21)C(C(=O)NCc1ccco1)c1cccc(OC)c1 (configuration not stated),-10.2%
13,COc1ccc(/C(O)=C2/C(=O)C(=O)N(Cc3cccnc3)C2c2ccccn2)cc1 (configuration not stated),-4.2%
14,CCn1c2ccccc2c2cc(CN3CCN(C(=O)c4ccco4)CC3)ccc21,-25.2%
15,COc1ccc(C2=NOC(C(=O)N3CCOCC3)C2)cc1OC (configuration not stated),-3.2%
16,Cc1ccc(-c2noc(CCC(=O)NCCCN3CCN(c4ccc(F)cc4)CC3)n2)cc1,-1.5%
17,C=CCn1c2ccccc2c2nnc(SCCCn3c(=O)[nH]c4ccccc43)nc21,89.5% (active)
18,Cc1cc(C)c2c(CN3CCN(Cc4ccc5c(c4)OCO5)CC3)cc(=O)oc2c1C,44.1%
19,CC1Cc2ccccc2N1C(=O)Cn1nnc(-c2ccccc2NC(=O)C2CCC2)n1 (configuration not stated),-11.1%
20,C=C(C)COc1ccc(-c2nc(N)ncc2Oc2ccccc2OC)c(O)c1,0.9%
21,COc1cc(S(=O)(=O)n2nnc3ccccc32)c(OC)cc1Cl,60.8% (active)
22,OCCN(CCO)c1ncnc2c1sc1nc(N3CCOCC3)c3c(c12)CCCC3,-3.9%
23,O=C(NC1CCCCC1)C1CC(=O)N(c2ccc(Cl)cc2)C1 (configuration not stated),-9.5%

row,Structure (SMILES),cytotoxicity
1,CSCCC(NC(=O)OC(C)(C)C)C(=O)NC(CC(C)C)C(N)=O (configuration not stated),-35.4%
2,CCCC(N)CCCCCC(=O)O (configuration not stated),-2.3%
3,Cc1c(-c2nc(N)nc(Nc3ccc(F)cc3)n2)oc2ccccc12,6.3%
4,Cc1cc2ccccc2n1CCNC(=O)c1ccc(S(=O)(=O)N2CCOCC2)cc1,-3.1%
5,Cc1cc(=O)c2cc(Cl)ccc2[nH]1,-15%
6,COc1ccc(O)c(-c2cc(-c3cccs3)[nH]n2)c1,26.9%
7,O=C(c1cc(-c2ccccc2)nc2ccccc12)N1CCN(c2ccccn2)CC1,17.1%
8,CCOc1ccc(N(CC(=O)NC(C)(C)C)S(=O)(=O)c2c(C)noc2C)cc1,-7.4%
9,CCCCc1ccc(NC(=O)OC)cc1,-16.3%
10,CC(=O)c1c(C)[nH]c(C(=O)N2CCN(c3ncccn3)CC2)c1C,2.1%
11,COCCNC(=O)C1CC(c2cccc(OC)c2)=NO1 (configuration not stated),-6.9%
12,CCCCN(C)S(=O)(=O)c1ccc(C(=O)Nc2nnc(-c3cccs3)o2)cc1,59.9% (active)
13,COc1cccc(Oc2cnc(N)nc2-c2ccc(OC)cc2O)c1,52% (active)
14,CCCCCCNS(=O)(=O)c1ccc(Cl)s1,-26.3%
15,CCCS(=O)(=O)c1c(S(=O)(=O)CCC)c2ccccn2c1C(=O)OC,-3.7%
16,CN(C)S(=O)(=O)c1cccc(C(=O)OCC(=O)Nc2ccccc2OC(F)F)c1,0.1%
17,CCOC(=O)c1cccc(NC(=O)CSc2nnc(-c3cccnc3)n2CC)c1,-5.8%
18,CCn1cc(SCC(=O)NCc2ccc3c(c2)OCO3)c2ccccc21,4.6%
19,CCc1c(C)sc(NC(=O)c2cccs2)c1C(=O)OC(C)C,58.9% (active)
20,CSc1nc(-c2ccco2)cc(-c2ccccc2)c1C#N,-2.3%
21,Cc1cc(NC(c2cccnc2)c2ccc3cccnc3c2O)no1 (configuration not stated),9%
22,COc1ccc(S(=O)(=O)N2CCN(c3ncnc4c(-c5ccccc5)nsc34)CC2)cc1,5.6%
23,CCOc1cc2[nH]c(=O)n(CCCCC(=O)NC3CCCCCC3)c(=O)c2cc1OCC,2.3%
